High-throughput results (PubChem BioAssay)
Mcl1 Noxa PPI – Mcl-1/Noxa interaction inhibition. TR-FRET Mcl-1/Noxa peptide binding, 2 h. inhibition, % at 21.7 µM. actives 1.5% (n = 220,000). AID 1022;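 active = compounds that cut the protein-peptide binding signal by more than 50% relative to plate controls in a single-dose test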;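 also: His-tagged Mcl-1 with rhodamine Noxa BH3 peptide and terbium anti-His antibody; 0% = Mcl-1 plus Noxa peptide wells and 100% = peptide-only wells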
Bim-Mcl-1 – inhibitors of Bim-Mcl-1 interaction, human; Bead-based flow cytometry, Bim peptide-Mcl-1 binding; actives 0.1% (n = 190,000); AID 1009; inhibition, % at 10 µM; in the data active = inhibition above about 40%;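 also: 0% = no compound tracer wells and 100% = peptide blocker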
Mcl1 Bid PPI – Mcl-1/Bid interaction inhibition; inhibition, % at 21.7 µM; Q07820; TR-FRET Mcl-1/Bid-Dy647 peptide binding, 1536-well; AID 1021; actives 0.97% (n = 220,000);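 active = compounds that cut the binding signal by more than half at the single screening dose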;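 also: His-tagged Mcl-1 with europium anti-His antibody binding Bid BH3 peptide; 0% = Mcl-1 plus peptide wells and 100% = peptide-only wells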
p47phox inh – blocks human p47phox regulatory protein of NADPH oxidases. p47phox/p22phox peptide binding, fluorescence polarization, 2 h. inhibition, % at 24.7 µM. P14598. AID 1274. actives 0.53% (n = 220,000);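 active = inhibition above about 30%, limit read from the data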;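 also: 0% = p47phox with labelled peptide and 100% = labelled peptide alone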
Target sequence (P14598 whole entry, looked up): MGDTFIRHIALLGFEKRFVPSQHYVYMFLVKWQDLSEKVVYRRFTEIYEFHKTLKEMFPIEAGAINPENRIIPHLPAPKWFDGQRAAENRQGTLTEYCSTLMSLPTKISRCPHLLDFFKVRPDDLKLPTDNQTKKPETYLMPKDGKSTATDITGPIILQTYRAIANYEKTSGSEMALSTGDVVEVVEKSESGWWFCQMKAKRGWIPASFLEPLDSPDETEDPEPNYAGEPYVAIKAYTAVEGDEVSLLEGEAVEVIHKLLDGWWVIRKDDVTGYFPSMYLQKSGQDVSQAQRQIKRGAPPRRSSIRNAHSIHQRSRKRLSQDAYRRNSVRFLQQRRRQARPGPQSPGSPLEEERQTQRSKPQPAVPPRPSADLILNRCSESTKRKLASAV
14-3-3 Bad inh – disrupts binding of bovine 14-3-3 zeta to phospho-Bad peptide. P63103. TR-FRET 14-3-3zeta/Dy647-pBad peptide displacement, 1 h. inhibition, % at 21.7 µM. actives 0.71% (n = 220,000);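 active = inhibition above about 70%, limit read from the data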;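 also: 0% = full 14-3-3 plus peptide FRET controls and 100% = background without 14-3-3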
Target sequence (P63103 whole entry, looked up): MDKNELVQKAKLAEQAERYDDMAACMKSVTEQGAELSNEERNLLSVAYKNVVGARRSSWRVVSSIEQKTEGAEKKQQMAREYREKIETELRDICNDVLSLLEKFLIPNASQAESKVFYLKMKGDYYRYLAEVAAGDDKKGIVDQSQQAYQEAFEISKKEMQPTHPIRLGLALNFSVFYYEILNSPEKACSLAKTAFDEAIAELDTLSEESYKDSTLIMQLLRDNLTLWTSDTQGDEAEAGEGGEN
Active calls of the source: *; ! = a repeat was not active; [ ] = dose if it differs, or a comment. Only some compounds are listed: those with a hit (about 3.2% of all), similar ones and a draw of the others.

Results for O=C(CCNS(=O)(=O)c1cccc2nsnc12)Nc1ccc2c(c1)OCCO2 ?
Mcl1 Noxa PPI: 21; Bim-Mcl-1: 0; Mcl1 Bid PPI: -6; p47phox inh: 0; 14-3-3 Bad inh: -4

How did c1ccc(Cn2ncc3c(N4CCCCC4)ncnc32)cc1 do in these assays?
Mcl1 Noxa PPI: 34; Bim-Mcl-1: -1; Mcl1 Bid PPI: 18; p47phox inh: 4; 14-3-3 Bad inh: 74*

How did NC(=O)c1ccc(N=Nc2c(-c3ccccc3)[nH]n(-c3ccccc3)c2=O)cc1 do in these assays?
Mcl1 Noxa PPI: -1; Bim-Mcl-1: -2; Mcl1 Bid PPI: -7; p47phox inh: 8; 14-3-3 Bad inh: -2

What do the screens show for `O=[N+]([O-])c1ccc(-c2nc3ccc([N+](=O)[O-])cc3[nH]2)cc1`?
Mcl1 Noxa PPI: 63*; Bim-Mcl-1: 0; Mcl1 Bid PPI: 78*; p47phox inh: 7; 14-3-3 Bad inh: 37

What do the screens show for `CCOC(=O)N1CCC(NC(=O)c2cccc3c2C(=O)N(c2ccc(OC)cc2)C3)CC1`?
Mcl1 Noxa PPI: 56*; Bim-Mcl-1: 1; Mcl1 Bid PPI: -1; p47phox inh: -13; 14-3-3 Bad inh: -1

What do the screens show for `CC(C)c1cc(=O)n2[nH]c(N)nc2n1`?
Mcl1 Noxa PPI: 14; Bim-Mcl-1: -1; Mcl1 Bid PPI: -3; p47phox inh: -32; 14-3-3 Bad inh: -6

What do the screens show for `COc1ccc([N+](=O)[O-])cc1NC(=O)CCSCCc1ccccn1`?
Mcl1 Noxa PPI: 9; Bim-Mcl-1: -3; Mcl1 Bid PPI: -20; p47phox inh: 2; 14-3-3 Bad inh: 4

What do the screens show for `Cc1cccc(NC(=O)CN2C(=O)N/C(=C/c3cc(C)n(-c4cccnc4)c3C)C2=O)c1`?
Mcl1 Noxa PPI: 16; Bim-Mcl-1: 0; Mcl1 Bid PPI: -25; p47phox inh: 0; 14-3-3 Bad inh: 8

How did Cc1ccc2nc(/C(C#N)=C\c3ccc(N4CCCCC4)c([N+](=O)[O-])c3)[nH]c2c1 do in these assays?
Mcl1 Noxa PPI: 58*; Bim-Mcl-1: 0; Mcl1 Bid PPI: 14; p47phox inh: 10; 14-3-3 Bad inh: 87*[fluorescence artefact?]

How did CC1(C)CC(CC(=O)O)(c2ccccc2)CCO1 (centres undefined) do in these assays?
Mcl1 Noxa PPI: -19; Bim-Mcl-1: 0; Mcl1 Bid PPI: 66*; p47phox inh: 4; 14-3-3 Bad inh: -6

How did CCOC(=O)CC(NS(=O)(=O)Cc1ccccc1)c1ccc(C)cc1 (centres undefined) do in these assays?
Mcl1 Noxa PPI: 21; Bim-Mcl-1: 0; Mcl1 Bid PPI: -9; p47phox inh: 5; 14-3-3 Bad inh: -29

How did Cc1c(Cl)cnc(NC(=O)COC(=O)c2ccc3ncsc3c2)c1Cl do in these assays?
Mcl1 Noxa PPI: 58*; Bim-Mcl-1: -3; Mcl1 Bid PPI: 66*; p47phox inh: -35; 14-3-3 Bad inh: 70*

What do the screens show for `Cc1ccc(S(=O)(=O)N2CCC(NC(=O)OC(C)C)CC2)cc1`?
Mcl1 Noxa PPI: 11; Bim-Mcl-1: -6; Mcl1 Bid PPI: -25; p47phox inh: 0; 14-3-3 Bad inh: -22

What do the screens show for `Cc1ccc(C(=O)C(C(=O)/C=C/c2ccccc2)=C2SCCCS2)cc1`?
Mcl1 Noxa PPI: 2; Bim-Mcl-1: 58*; Mcl1 Bid PPI: 3; p47phox inh: -7; 14-3-3 Bad inh: 2

What do the screens show for `CS(=O)(=O)c1ccc(C(=O)Nc2ccc(N3CCCC3)cc2)c(Cl)c1`?
Mcl1 Noxa PPI: 67*; Bim-Mcl-1: -1; Mcl1 Bid PPI: -32; p47phox inh: 5; 14-3-3 Bad inh: -7

How did COCC(=O)Nc1ccc([N+](=O)[O-])cc1OC do in these assays?
Mcl1 Noxa PPI: 6; Bim-Mcl-1: -4; Mcl1 Bid PPI: 11; p47phox inh: -2; 14-3-3 Bad inh: 8

How did Cc1ccc(N2CCN(C(=O)NC3CCCCC3)CC2C)cc1 (centres undefined) do in these assays?
Mcl1 Noxa PPI: -7; Mcl1 Bid PPI: -44; p47phox inh: -12; 14-3-3 Bad inh: -6

What do the screens show for `Nc1ccc(Nc2nc(-c3cc4ccccc4oc3=O)cs2)cc1`?
Mcl1 Noxa PPI: 59*; Bim-Mcl-1: 0; Mcl1 Bid PPI: -31; p47phox inh: -15; 14-3-3 Bad inh: 6

What do the screens show for `CCCCn1c(=O)nc2n(-c3ccccc3)c3ccccc3cc-2c1=O`?
Mcl1 Noxa PPI: 5; Bim-Mcl-1: 0; Mcl1 Bid PPI: 64*; p47phox inh: -10; 14-3-3 Bad inh: 18

Results for O=c1c(N=Nc2ccc(O)cc2)c(-c2ccccc2)[nH]n1-c1ccc([N+](=O)[O-])cc1 ?
Mcl1 Noxa PPI: 71*; Bim-Mcl-1: 0; Mcl1 Bid PPI: 60*; p47phox inh: 28; 14-3-3 Bad inh: 47

How did O=C(NNC(=O)c1ccc([N+](=O)[O-])cc1Cl)c1ccncc1 do in these assays?
Mcl1 Noxa PPI: 12; Bim-Mcl-1: -3; Mcl1 Bid PPI: -23; p47phox inh: -6; 14-3-3 Bad inh: -4

What do the screens show for `CC(C)c1ccc(C(N)=S)cc1`?
Mcl1 Noxa PPI: 68*; Bim-Mcl-1: 0; Mcl1 Bid PPI: -31; p47phox inh: -3; 14-3-3 Bad inh: -6

How did CSc1ccc(CN2CCC(C(=O)NCc3ccc(C)cc3)CC2)cc1 do in these assays?
Mcl1 Noxa PPI: 29; Bim-Mcl-1: 0; Mcl1 Bid PPI: 50*; p47phox inh: -7; 14-3-3 Bad inh: 64

How did O=C(O)C1CCC(Cn2c(SCc3cc(=O)n4cc(Cl)ccc4n3)nc3ccsc3c2=O)CC1 (centres undefined) do in these assays?
Mcl1 Noxa PPI: 2; Bim-Mcl-1: 4; Mcl1 Bid PPI: -26; p47phox inh: -11; 14-3-3 Bad inh: -2

What do the screens show for `COc1cc(S(=O)(=O)N(C)C)ccc1Br`?
Mcl1 Noxa PPI: 13; Bim-Mcl-1: -1; Mcl1 Bid PPI: -4; p47phox inh: -11; 14-3-3 Bad inh: -9

How did COc1ccc(N2CCC(CNC(=S)Nc3ccc(C)cc3C)C2)cc1 (centres undefined) do in these assays?
Mcl1 Noxa PPI: 32; Mcl1 Bid PPI: -157; p47phox inh: -12; 14-3-3 Bad inh: 2

What do the screens show for `CC(C)CNC(=O)Cn1c(=O)c2c(ncn2CC(C)C)n(Cc2ccccc2)c1=O`?
Mcl1 Noxa PPI: 6; Bim-Mcl-1: -5; Mcl1 Bid PPI: -16; p47phox inh: -3; 14-3-3 Bad inh: 90*

How did COc1cccc(C2Nc3c(F)cc(Br)cc3C3C=CCC32)c1OC (centres undefined) do in these assays?
Mcl1 Noxa PPI: -6; Bim-Mcl-1: 5; Mcl1 Bid PPI: -11; p47phox inh: -4; 14-3-3 Bad inh: -20

What do the screens show for `CCCOc1ccc(-c2nn(-c3ccccc3)cc2/C=C2\SC(N)=NC2=O)cc1C`?
Mcl1 Noxa PPI: 16; Bim-Mcl-1: -1; Mcl1 Bid PPI: -32; p47phox inh: -39; 14-3-3 Bad inh: 3

Results for CC1CCc2c(nc3sc4c(c3c2N)CCCC4)C1 (centres undefined) ?
Mcl1 Noxa PPI: 54*; Bim-Mcl-1: -3; Mcl1 Bid PPI: -6; p47phox inh: -24; 14-3-3 Bad inh: -16

Results for Nc1nc2ccccc2nc1N ?
Mcl1 Noxa PPI: 14; Bim-Mcl-1: 6; Mcl1 Bid PPI: -1; p47phox inh: -13; 14-3-3 Bad inh: -8
